The sample as a whole holds a higher share of hits than the screen did.
OvCa metastasis: blocks SKOV3ip1 adhesion and invasion in omental model. Potency, µM (highest dose often 45.8 µM), for inactives: at the top dose activity change, negative = inhibition, actives largely listed as inhibitors. SKOV3ip1-GFP adhesion/invasion on 3D omental model, fluorescence. 0.1% of 46,000 active. AID 1963576;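 also: plate controls were DMSO wells for no effect and tomatine positive control wells for full effect; nearly all actives have a fitted effect of over 65% in size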
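Primary human omental fibroblast/mesothelial 3D culture pre-formed 48 h. SKOV3ip1-GFP cells added with compounds (0.36-46 umol/L), incubated 2 h RT/16 h 37 C, fixed; GFP cells quantified at 488/509 nm.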
p53null 39C tox: p53 null cell cytotoxicity, nonpermissive temperature. H1299 p53-null (neo) cells, 39C, ATPlite viability, 24 h. Potency, µM (series often up to 46.1 µM), for the others: top-dose activity, negative = cell killing, usual class: cytotoxic. 0.97% of 55,000 active;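 also: 0% = DMSO only and -100% = full killing by 100 µM tamoxifen; nearly all actives have a fitted effect of over 50% in size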
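Luminescent ATP signal reported cell survival after H1299 lines (neo, p53 null; or p53 A138V) received up to 46 uM compound and 24 hr incubation at 39C.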
FH mod: Identification of activators of human fumarate hydratase by quantitative high-throughput screening | 0.22% of 54,000 active | Fumarate hydratase, mitochondrial (Homo sapiens), P07954 | Potency, µM (top dose mostly 79.9 µM), inactives show top-dose activity change, negative = inhibition, usual class: inhibitors | FH coupled MDH/diaphorase resazurin fluorescence, 15 min; also: the screen sought activators but most active calls are inhibition curves; nearly all actives have a fitted effect of over 45% in size
Target sequence (P07954 whole entry, looked up): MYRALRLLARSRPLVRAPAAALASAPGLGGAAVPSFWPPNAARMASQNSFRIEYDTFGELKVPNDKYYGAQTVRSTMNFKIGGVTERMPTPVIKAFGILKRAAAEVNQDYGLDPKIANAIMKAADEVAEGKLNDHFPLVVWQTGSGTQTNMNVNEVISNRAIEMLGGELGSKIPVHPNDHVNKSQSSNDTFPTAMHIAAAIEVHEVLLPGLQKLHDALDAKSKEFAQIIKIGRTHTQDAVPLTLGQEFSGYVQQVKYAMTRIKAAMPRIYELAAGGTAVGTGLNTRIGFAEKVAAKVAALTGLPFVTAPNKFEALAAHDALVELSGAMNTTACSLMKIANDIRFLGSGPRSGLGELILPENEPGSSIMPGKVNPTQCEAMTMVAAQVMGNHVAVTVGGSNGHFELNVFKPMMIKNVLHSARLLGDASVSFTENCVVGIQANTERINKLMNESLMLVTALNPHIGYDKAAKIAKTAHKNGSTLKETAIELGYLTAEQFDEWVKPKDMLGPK
p53null 32C tox: selectivity test: cytotoxicity in p53 null cells, permissive temperature. AID 903. 0.62% of 55,000 active. Potency, µM (series often up to 46.1 µM), for the others: at the top dose activity change, negative = cytotoxicity, actives largely listed as cytotoxic. H1299-neo p53 null cells, ATP luminescence, 24 h, 32C;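 also: 0% = DMSO only and -100% = full killing by 100 µM tamoxifen; nearly all actives have a fitted effect of over 55% in size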
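H1299-neo, 600 cells/well; overnight 37C; cpd up to 46 uM, 24 h at 32C; ATPlite luminescence after 20 min RT; normalized to DMSO (0%) and tamoxifen 100 uM (100% kill); Hill-fit AC50.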
NTMT1 inh: inhibitors of human N-terminal methyltransferase NTMT1; Q9BV86; Potency, µM (series often up to 114 µM), for inactives: at the top dose activity change, negative = inhibition, actives largely listed as inhibitors; NTMT1 MTase-Glo SAH luminescence, purified enzyme; 2.5% of 59,000 active;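 also: plate controls were DMSO vehicle for no effect and no enzyme for full effect; nearly all actives have a fitted effect of over 65% in size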
Target sequence (Q9BV86 whole entry, looked up): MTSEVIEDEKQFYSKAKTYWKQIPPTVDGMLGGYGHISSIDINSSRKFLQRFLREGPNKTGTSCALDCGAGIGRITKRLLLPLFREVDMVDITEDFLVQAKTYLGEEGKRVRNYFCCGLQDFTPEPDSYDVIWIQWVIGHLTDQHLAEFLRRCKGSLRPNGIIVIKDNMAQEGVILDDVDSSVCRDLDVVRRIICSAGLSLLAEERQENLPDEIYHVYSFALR
Numbers without * were called inactive; i = inactive; ? = inconclusive; . = no result shown; ! = not confirmed by another sample; [ ] = another dose, or the depositor's remark. Calls follow the shape of the dose curve; as a rule, active = well fitted curve in the direction sought with a large enough effect; inconclusive = small, poorly fitted or top-dose-only effect, or another doubt; inactive = no such curve, though single readings can be large; an effect the other way counts as inactive or inconclusive. Unless noted, % is scaled to controls: 0 for no effect and ±100 for the full control effect; potency is read from the fitted curve at half-maximal effect.

SMILES	OvCa metastasis	p53null 39C tox	FH mod	p53null 32C tox	NTMT1 inh
NS(=O)(=O)OC[C@@H]1C[C@@H](n2ccc3c(N[C@H]4CCc5ccccc54)ncnc32)C[C@@H]1O	.	.	0.7%	.	39.8µM*!
Cc1ccc(C)c(NC(=O)CS(=O)(=O)c2cn(C)c3ccccc23)c1	.	7.6%	.	-0.1%	.
Nc1ccc(F)cc1NC(=O)c1ccc(CNC(=O)/C=C/c2cccnc2)cc1	.	.	.	.	23.7%
CCN(CC)CCNC(=O)c1cc(-c2ccc(Br)s2)nc2ccccc12	10µM*	25.1µM*	-17.7%	18.4%	?
CCCOCc1cc(CN2CCN(c3cccc(Cl)c3)CC2)c(O)c2ncccc12	?	0.316µM*	?	-24.1%	15.7%
COc1ccc(CNC(=O)Cc2c(C)c3cc4c(C)coc4c(C)c3oc2=O)cc1OC	4.6%	3.4%	-3.7%	-1.4%	-7.5%
O=C(CNC(=O)C1CCCCC1)OC(C(=O)c1ccccc1)c1ccccc1 (centres undefined)	.	.	.	.	89.1µM*
CCCc1nnc(NC(=O)c2nc(S(=O)(=O)Cc3ccc(C)cc3)ncc2Cl)s1	?	10µM*	1.3%	-13.5%	1.5%
COc1ccc(C(=O)NCCc2sc(-c3ccc(F)cc3)nc2C)cc1OC	7.7%	0.7%	-1.2%	-6.0%	-1.1%
Cc1cc(Cl)ccc1NC(=O)Cn1nc(C)c2c(C)n(-c3ccccc3)nc2c1=O	15.6%	30.9%	-7.4%	20.5%	50.1µM*
CCC(C)S(=O)(=O)c1oc(-c2cccs2)nc1S(=O)(=O)c1ccccc1 (centres undefined)	-19.5%	?	-25.8%	25.1µM*	-6.3%
Cc1cc(SCc2sc(-c3ccc(C(F)(F)F)cc3)nc2C)ccc1OCC(=O)O	21.4%	.	-5.1%[53.3 µM]	.	79.4µM*!
C=C1C[C@H]2C=Nc3cc(OCCCOc4cc5c(cc4OC)C(=O)N4CC(=C)C[C@H]4C=N5)c(OC)cc3C(=O)N2C1	.	.	.	.	-10.9%
CCn1cc2nc(SCc3cccc(C(F)(F)F)c3)n(CCc3ccccc3)c(=O)c2n1	i	17.2%	31.6µM*	18.1%	-4.9%
Cc1ccc(CNc2nc(-c3ccccc3C(F)(F)F)nc3ccccc23)s1	.	.	.	.	15.7%
CCCSc1ncc(Cl)c(C(=O)Nc2ccc(S(=O)(=O)N(C)c3ccccc3)cc2)n1	-5.2%	22.0%	-18.5%	0.0%	2.6%
O=C(O)c1cccc(CN2C(=O)/C(=C(\c3ccccc3)c3ccc(Cl)cc3)c3ccccc32)c1	.	.	?	.	28.2µM*
O=C(Nc1ncc([N+](=O)[O-])s1)c1cccs1	.	.	0.0%[53.3 µM]	.	39.8µM*
Cc1ccc(-n2ncc3c(NC4CCCCC4)ncnc32)cc1Cl	6.5%	18.0%	-21.4%	?	-5.5%
Cc1cc(F)ccc1S(=O)(=O)Nc1cc2c(C(=O)O)c(C)oc2c2ccccc12	-0.7%	18.6%	15.8µM*	9.8%	3.7%
COc1cc2ncnc(Nc3ccc(F)c(Cl)c3)c2cc1NC(=O)C=CCN1CCCCC1	-1.3%	.	5.0%[53.3 µM]	.	-27.8%[57.5 µM]
O=C(Nc1ccc(-n2nc(C(F)(F)F)cc2C(F)(F)F)cc1)c1ccncc1F	.	.	1.9%	.	-3.5%[57.5 µM]
CCc1cccc(NC(=O)CCc2c(C)nc3c(c2C)c(=O)n(C)c(=O)n3C)c1	i	-22.5%	-4.4%	5.4%	89.1µM*
Cc1cc(-c2nnc3n2CCC3)c(C)n1-c1ccccc1	.	.	.	.	3.2%[57.5 µM]
COC(=O)c1c(SCC(=O)Nc2cc(OC)cc(OC)c2)[nH]c2ccc(C)cc2c1=O	-0.9%	3.16µM*	?	?	9.3%
SMILES	OvCa metastasis	p53null 39C tox	FH mod	p53null 32C tox	NTMT1 inh
COc1cc2ncnc(Nc3cc(Br)c(O)c(Br)c3)c2cc1OC	-5.0%	.	-16.3%	.	?
CCOC(=O)C1CCN(c2cc3c(cc2NC(=O)c2ccccc2Cl)n(C)c(=O)n3C)CC1	i	-8.9%	?	-1.1%	-17.2%
Cc1ccc(N)cc1O	.	.	20µM*	.	?
O=c1c(-c2ccc(O)cc2)coc2cc(OC3O[C@H](CO)[C@H](O)[C@H](O)[C@H]3O)cc(O)c12 (some centres undefined)	-37.6%	.	?	.	24.1µM*
Cc1ccc(-c2nn(C(C)(C)CNC(=O)c3ccncc3)c3ncnc(N)c23)cc1	.	.	.	.	7.8%
Cc1cc(-c2nnc3n2CCCCC3)c(C)n1-c1ccc([N+](=O)[O-])cc1	.	.	.	.	-2.9%
COc1ccc(CCNC(=O)CCc2c(C)c3cc4c(C)coc4c(C)c3oc2=O)cc1OC	i	-1.8%	-6.4%	-14.2%	89.1µM*
CCC(=C(c1ccc(O)cc1)c1ccc(OCCNC)cc1)c1ccccc1	-4.7%	.	-3.9%[53.3 µM]	.	24.1µM*
CCS(=O)(=O)c1ncc(Cl)c(C(=O)Nc2ccccc2)n1	?	20µM*	3.0%	60.6%	-7.1%
COc1ccc(CNC(=O)c2ccc3c(c2)nc2n3CCCCC2)cc1	i	-56.6%	-11.7%	?	-3.0%
O=C(O/N=C1\c2ccccc2-c2nc3ccccc3nc21)c1ccco1	.	.	-17.6%	.	?
COc1cc2c(NC3CCN(CC4CCCCC4)CC3)nc(N3CCCN(C(C)C)CC3)nc2cc1OCCCN1CCCCC1	.	.	-6.3%	.	?
COc1cc(-c2oc3ccc(C)cc3c(=O)c2O)cc(OC)c1OC	4.0%	?	-0.6%	?	1.6%
C[C@H](Oc1cc(-n2cnc3ccc(CN4CCN(C)CC4)cc32)sc1C(N)=O)c1ccccc1C(F)(F)F	.	.	-1.8%	.	25.1µM*
Fc1ccc(-c2ccc(CNc3nc(-c4ccccc4C(F)(F)F)nc4ccccc34)cc2)cc1	.	.	.	.	11.4%
COc1ccc2nc(-c3cccc(N)c3)[nH]c2c1	.	8.91µM*	.	10µM*	.
CN(C(=O)c1cccc(Nc2ccc(-c3ccc4c(c3)OCCO4)nn2)c1)C1CCCCC1	.	12.6µM*	.	11.2µM*	.
Cc1ccc(CCNC(=O)c2ccc3[nH]c(C)c(C)c3c2)cc1	8.8%	-2.5%	35.5µM*	-7.4%	?
Cn1cc(-c2cc(Oc3cc(F)c(NC(=O)C4(C(=O)Nc5ccccc5)CC4)cc3F)ccn2)cn1	.	.	?	.	3.6%
Cc1ccsc1CNc1ncnc2ccc(-c3c(C)noc3C)cc12	.	.	.	.	-1.5%
O=C(Nc1nnc(-c2cc(Cl)ccc2Cl)o1)c1ccc2c(c1)OCCO2	7.1%	-41.0%	16.2%	-4.7%	4.4%
CN(C)CCN(Cc1ccco1)C(=O)c1oc2ccccc2c1NC(=O)c1cccc(F)c1	?	12.6µM*	-19.0%	5.4%	?
CC(C)CS(=O)(=O)c1oc(-c2ccc(F)cc2)nc1S(=O)(=O)c1ccccc1	?	3.16µM*	?	?	-0.5%

Compound activity (PubChem)
